High-throughput results as filed in PubChem BioAssay.
ALOX12 inh: ALOX12 (human) lipoxygenase inhibition. purified 12hLO, xylenol orange hydroperoxide absorbance. 580,000 compounds, 1.1% hits. Potency, µM (top dose mostly 108 µM), for the others: top-dose activity change, negative = inhibition, actives largely listed as inhibitors; note: potency is the fitted concentration of half-maximal effect
Target sequence (P18054 whole entry, looked up): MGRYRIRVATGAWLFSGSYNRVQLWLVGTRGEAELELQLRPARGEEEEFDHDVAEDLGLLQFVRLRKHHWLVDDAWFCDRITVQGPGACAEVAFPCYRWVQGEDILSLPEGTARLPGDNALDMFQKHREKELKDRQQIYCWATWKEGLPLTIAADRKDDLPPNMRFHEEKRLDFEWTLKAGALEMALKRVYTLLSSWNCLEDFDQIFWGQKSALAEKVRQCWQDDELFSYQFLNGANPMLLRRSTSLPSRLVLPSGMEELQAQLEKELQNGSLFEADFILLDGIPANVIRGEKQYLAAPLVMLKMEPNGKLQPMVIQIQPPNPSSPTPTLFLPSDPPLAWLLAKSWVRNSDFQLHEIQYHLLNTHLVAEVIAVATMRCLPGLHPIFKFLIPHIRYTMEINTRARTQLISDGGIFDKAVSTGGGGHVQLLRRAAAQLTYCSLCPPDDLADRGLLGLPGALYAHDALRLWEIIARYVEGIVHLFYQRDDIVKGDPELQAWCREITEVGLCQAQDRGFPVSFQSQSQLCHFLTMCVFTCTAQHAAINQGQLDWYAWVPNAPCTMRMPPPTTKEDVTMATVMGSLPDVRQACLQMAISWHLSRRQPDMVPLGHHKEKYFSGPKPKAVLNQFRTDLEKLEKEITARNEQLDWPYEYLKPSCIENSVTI
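Hydroperoxide product was detected by ferrous iron/xylenol orange as the 573 to 405 nm absorbance ratio. Arachidonic acid at 40 uM (final) was turned over for 30 min at room temperature by 150 nM human 12hLO, pH 7.0 Hepes buffer, after 15 min compound preincubation.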
IL1B secr inh: blocks inflammasome-driven IL-1 beta release | THP-1 LPS/ATP IL-1B secretion, AlphaLISA, 16 h; stronger effect = lower value | activity change, % at 57.5 µM | 360,000 compounds, 4.7% hits; in the data active = activity change below about -50%; inconclusive = mostly about -30% to -49%
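Secreted IL-1B measured by AlphaLISA bead assay after 16 h compound exposure of THP-1 cells; compounds (final up to 57.5 uM) added 1 h before LPS (250 ng/mL) and ATP (1.25 mM) stimulation; lower signal means less secretion.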
TDP1 cell CPT: growth inhibition of DT40 Tdp1-/-;hTDP1 cells with camptothecin (screen for TDP1 inhibitors). AID 686979. 420,000 compounds, 12% hits. Potency, µM (highest dose often 46.2 µM), for inactives: top-dose activity change, negative = growth inhibition, usual class: inhibitors. chicken DT40 Tdp1-/-;hTDP1 cells + 20 nM CPT, ATP luminescence, 48 h; note: potency is the fitted concentration of half-maximal effect; nearly all actives have a fitted effect of over 55% in size
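Cell growth measured by CellTiter-Glo luminescence after a minimum 48 h, 37 C compound exposure with 20 nM CPT in Tdp1-knockout DT40 cells stably expressing hTDP1, seeded 400/well; qHTS titration format.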
TDP1 cell noCPT: qHTS for Inhibitors of human tyrosyl-DNA phosphodiesterase 1 (TDP1): qHTS in cells in absence of CPT. DT40 Tdp1-/- hTDP1 cells, no CPT, ATP luminescence, 48 h. 420,000 compounds, 15% hits. Potency, µM (top dose mostly 46.2 µM), for the others: top-dose activity change, negative = growth inhibition, hits mostly inhibitors. AID 686978, 2013; note: potency is the fitted concentration of half-maximal effect; nearly all actives have a fitted effect of over 55% in size
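Growth kinetics read by CellTiter-Glo luminescence after ≥48 hr at 37 °C. Cells: DT40 Tdp1-/- stably carrying human TDP1, 400 per well, compound exposure in the absence of CPT (DMSO vehicle).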
HT1080-NT tox: kills 2HG-producing HT-1080-NT fibrosarcoma cells; Potency, µM (titrated, usually from 46.1 µM), for the others: at the highest dose activity, negative = less viability, most hits filed as cytotoxic; AID 686970; 360,000 compounds, 1.6% hits; HT-1080-NT fibrosarcoma viability, CellTiter-Glo ATP luminescence, 48 h;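 note: NT is the 2HG producing partner of a matched IDH1 knockdown line; potency is the fitted concentration of half-maximal effect; 0% = DMSO-treated cells and -100% = media-only wells without cells; nearly all actives have a fitted effect of over 55% in size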
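HT-1080-NT fibrosarcoma cells (2HG-overproducing), 750 cells/well in RPMI with 5% FBS, dosed after 2 h and incubated 48 h at 37C. CellTiter-Glo luminescence normalized to DMSO and no-cell wells; concentration-response curves fitted and classed.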
HT1080 IDH1KD tx: HT-1080 IDH1 knockdown cell toxicity (counter line); HT-1080 IDH1 knockdown viability, ATP luminescence, 48 h; Potency, µM (highest dose often 46.1 µM), without a hit: at the top dose activity, negative = toxicity, usual class: cytotoxic; 360,000 compounds, 2% hits; AID 686971;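 note: potency is the fitted concentration of half-maximal effect; 0% = DMSO wells and -100% = cell-free medium wells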
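In this qHTS, HT-1080 cells depleted of IDH1 are exposed for 48 h at 37 °C to compound titrations. Toxicity is scored from CellTiter-Glo luminescence, with DMSO as full viability and medium alone as none.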
Numbers without * were called inactive; ? = inconclusive; / = no result shown; [ ] = dose if it differs, or a comment. This is one part of a sample in which hits are shown more often than they occur. Unless noted, calls come from the whole dose curve; as a rule, active = well fitted curve in the direction sought with a large enough effect; inconclusive = small, poorly fitted or top-dose-only effect, or another doubt; inactive = no such curve, though single readings can be large; an effect the other way counts as inactive or inconclusive. Unless noted, % is set by controls: 0 for no effect and ±100 for the full control effect.

SMILES	ALOX12 inh	IL1B secr inh	TDP1 cell CPT	TDP1 cell noCPT	HT1080-NT tox	HT1080 IDH1KD tx
Cc1cccc(NC(=O)c2ccc(Cl)c(S(=O)(=O)N3CCc4ccccc43)c2)n1	4%	-13	23µM*	?	-20%	?
CCC(CC)C(=O)Nc1c(C(=O)N2CCN(c3ccccc3F)CC2)oc2ccccc12	-14%	/	15µM*	10µM*	/	/
C(=C\c1ccco1)/C1=NN(c2ccccc2)C(c2ccco2)C1 (stereo not drawn)	/	-7	?	23µM*	-5%	-24%
Cc1noc(C)c1COC(=O)CCc1nc2ccccc2s1	0%	-1	-14%	-10%	24%	16%
Cc1ccc(-n2nc3c(=O)n(CC(=O)NCCCc4ccccc4)nc(C)c3c2C)cc1	4%	4	?	23µM*	-2%	?
Cc1ccc(N/C=C(\C2OC(=O)c3ccccc32)[N+](=O)[O-])c(C)c1 (stereo not drawn)	?	-77*	1%	-30%	1%	0%
CCOC(=O)c1c(N2C(=O)C3C4C=CC(O4)C3C2=O)sc2c1CCCC2 (stereo not drawn)	?	-13	8.2µM*	16µM*	-19%	-16%
CNc1oc(C)nc1S(=O)(=O)c1ccc(C)cc1	?	10	-1%	-16%	-1%	5%
O=C(Nc1ccc(C(O)c2ccccc2)cc1)[C@@H]1O[C@H](CO)[C@@H](O)[C@H]1O (stereo partly drawn)	-2%	7	8%	1%	18%	19%
CN(C)c1nc(C=C(C#N)C#N)c(Cl)n1-c1ccc(F)cc1	?	-97*	4.1µM*	5.2µM*	7.3µM*	4.6µM*
O=C(c1ccc2c(c1)OCCO2)C1CCN(C(=O)Nc2ccc(F)cc2)CC1	-19%	15	?	18µM*	-9%	-4%
CCCCCCCCN1C(=O)[C@H](CC(=O)NCCC(C)C)C[C@@]2(C(=O)OCC)CCCC=C12	?	?	13µM*	12µM*	?	?
Cc1c(C)n(C)c2ccc(C(=O)Nc3cccc4ccccc34)cc12	0%	-19	26µM*	?	-4%	-3%
Cc1ccc(-c2nnc(SCC(=O)NC3CCCC3)nc2-c2ccc(C)cc2)cc1	-18%	/	18µM*	13µM*	/	/
O=C(NC(c1ccccc1)c1ccccc1)c1cnc2c(c1)N([S+](=O)([O-])c1cccnc1)CCC2	-4%	/	/	/	/	/
O=C(Nc1ccc(Cl)cn1)C1CCCN1S(=O)(=O)c1ccccc1 (stereo not drawn)	-7%	13	21µM*	12µM*	-3%	-2%
O=C(NCCN1CCCC1)c1c[nH]c2ccccc12	-19%	/	/	/	/	/
C[C@]12C=CC(=O)C=C1CC[C@@H]1[C@@H]2[C@@H](O)C[C@@]2(C)[C@@H]1CC[C@]2(O)C(=O)CO	1%[57.4 µM]	/	/	/	/	/
CCCC(=O)NCCCc1nc2ccccc2n1C	14%	5	-15%	3%	9%	12%
Cc1cccc(C)c1-c1ccc(CN2C(CC(C)C)C(=O)N(Cc3cn(CC4CCCCC4)nn3)CCS2(=O)=O)cc1 (stereo not drawn)	-85%	-13	?	23µM*	?	?
Cc1nc2ccc(NC(=O)N(C)c3ccccc3)cc2s1	-15%	20	0%	-23%	16%	26%
Cc1noc(C2CCCCCN2C(=O)NCC(C)C)n1 (stereo not drawn)	30%	/	/	/	/	/
COc1ccc(CCNC(=O)c2cnn(-c3ccc(F)cc3)c2C2CCN(C(=O)OC(C)(C)C)CC2)cc1OC	11%	/	?	?	/	/
CN(CC(=O)Nc1ccc(Cl)c(C(F)(F)F)c1)C(=O)CCCNC(=O)c1ccc(Cl)cc1	-6%	-22	21µM*	15µM*	?	?
